Here are results for 13 molecules from PubChem BioAssay (NCATS).

Results filed as inconclusive are left out. A number with no mark means an inactive call. Active and inactive are the calls of the source. Calls follow the shape of the dose curve; as a rule, active = well fitted curve in the direction sought with a large enough effect; inconclusive = small, poorly fitted or top-dose-only effect, or another doubt; inactive = no such curve, though single readings can be large; an effect the other way counts as inactive or inconclusive.

For experiment [1], the system named is HaCat. Nature of the experiment: Cytotoxic Profiling of Annotated Libraries Using Quantitative High-Throughput Screening (AID 1296008). Also: nearly all actives have a fitted effect of over 60% in size. Also: potency is read from the fitted curve at half-maximal effect. As to max response: % is scaled to controls: 0 for no effect and ±100 for the full control effect. The note with it: Five cell lines viability, CellTiter-Glo ATP luminescence, 48-72 h; max response: stronger effect = lower value. The method in brief: (§1)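 Cells exposed to compounds for 48 or 72 hr at 37 degrees Celsius. Viability read as ATP-coupled luminescence with CellTiter-Glo after 10 min at room temperature.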
A general note: ATP-based viability assays read luminescence as a measure of living cells.

The test system of experiment [2] is KB-3-1. The experiment is described as above. The note with it: Five cell lines viability, CellTiter-Glo ATP luminescence, 48-72 h; max response: stronger effect = lower value. Put shortly: as §1
Experiment [3] concerns NIH3T3. The description is as above. The note with it: Five cell lines viability, CellTiter-Glo ATP luminescence, 48-72 h; max response: stronger effect = lower value. Put shortly: as §1
Experiment [4] has as its system HACAT. The experiment in a line: qHTS assay to identify novel small-molecules to repurpose for Merkel cell carcinoma treatment (AID 1296009). Also: nearly all actives have a fitted effect of over 60% in size. The note with it: MCC and control cell lines, CellTiter-Glo viability, 72 h; at 44.8 µM (top of the series) unless noted. The method in brief:
(§2)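 CellTiter-Glo luminescence after 72 hr compound exposure at 37 degree celsius gave cell viability. Libraries NPC and MIPE were run as 8- and 11-point dose responses; RLUs normalized to DMSO (negative) and no-cell (cytotoxicity) controls.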

The subject of experiment [5] is CAOV3. Nature of the experiment: Primary qHTS to identify gynecologic anti-cancer compounds using libraries of approved drugs and bioactive compounds (AID 1345084). Also: nearly all actives have a fitted effect of over 55% in size. Also: potency is read from the fitted curve at half-maximal effect. The settings on record: Gynecologic cancer cell panel viability, ATPlite luminescence, 48 h; series mostly up to 57.5 µM. The method in brief:
(§3)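 Cells, 1,000 per well, plated 16 h, then exposed 48 h at 37 C to compounds. Viability by ATPlite luminescence after 15 min at room temperature.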
For orientation: qHTS replaces the single test concentration by a dilution series.

The subject of experiment [6] is CASKI. Described as above. The settings on record: Gynecologic cancer cell panel viability, ATPlite luminescence, 48 h; series mostly up to 57.5 µM. Put shortly:
as §3

The subject of experiment [7] is Es-2. The description is as above. The note with it: Gynecologic cancer cell panel viability, ATPlite luminescence, 48 h; series mostly up to 57.5 µM. The method in brief:
as §3

In experiment [8] the test system is HeLa. Described as above. The note with it: Gynecologic cancer cell panel viability, ATPlite luminescence, 48 h; series mostly up to 57.5 µM. The method in brief:
as §3

The subject of experiment [9] is Hek293T. The description is as above. The settings on record: Gynecologic cancer cell panel viability, ATPlite luminescence, 48 h, control line for the selectivity index; series mostly up to 57.5 µM. Put shortly: as §3
Experiment [10] concerns PA-1. The experiment is described as above. The note with it: Gynecologic cancer cell panel viability, ATPlite luminescence, 48 h; series mostly up to 57.5 µM. The method in brief: as §3
Experiment [11] relates to NIH3T3. The experiment in a line: qHTS assay to identify novel small-molecules to repurpose for Merkel cell carcinoma treatment (AID 1296009). Also: nearly all actives have a fitted effect of over 60% in size. The settings on record: MCC and control cell lines, CellTiter-Glo viability, 72 h; series mostly up to 44.8 µM. The method in brief: as §2
For experiment [12], the system named is C33A. The experiment in a line: Primary qHTS to identify gynecologic anti-cancer compounds using libraries of approved drugs and bioactive compounds (AID 1345084). Also: nearly all actives have a fitted effect of over 55% in size. Also: potency is read from the fitted curve at half-maximal effect. The note with it: Gynecologic cancer cell panel viability, ATPlite luminescence, 48 h; series mostly up to 57.5 µM. The method in brief: as §3
Experiment [13] has as its system JEG-3. The experiment is described as above. The note with it: Gynecologic cancer cell panel viability, ATPlite luminescence, 48 h; series mostly up to 57.5 µM. The method in brief:
as §3

Experiment [14] has as its system OV90. The experiment is described as above. The settings on record: Gynecologic cancer cell panel viability, ATPlite luminescence, 48 h; series mostly up to 57.5 µM. The method in brief:
as §3

For the molecule `C/C=C(\C)C(=O)O[C@@H]1[C@@H](C)[C@]2(O)[C@@H]3C=C(C)C(=O)[C@H]3CC(CO)=C[C@H]2C2C(C)(C)[C@@]21OC(=O)C(C)CC` (some centres undefined), the molecule was called inactive in experiment [1]. Also, the max response is 0.342% in [2] and 4.54% in experiment [3]. In addition, the outcome in experiment [4] was “inactive [at 17.4 µM]”. The Potency entry in [5], in experiment [6], in experiment [8], in [9] and in experiment [10] was “inactive” in each case. Moreover, the Potency in [7] was 355 nM (active).
As to `C=C1[C@H]2CC[C@H](C(=O)O)[C@@]23CC[C@H](C3)C1(C)C`, in [1], the max response was -74.2%. The molecule was called inactive in experiment [2] and in experiment [3]. Besides, the Potency result in [11], in experiment [12], in experiment [5], in experiment [7], in experiment [8] and in experiment [9] was “inactive” in each case. The Potency result in [13], in experiment [14] and in experiment [10] was “inactive” in each case.
On to `Cc1ccnc(NC(=O)C(C)c2cccc(C(=O)c3ccccc3)c2)c1` (centres undefined), for which the molecule was called inactive in experiment [1] and in experiment [4]. The max response in experiment [2] was -17.5%; in [3], -5.36%. Also, the Potency result in experiment [12], in experiment [5], in experiment [6], in [7], in [8] and in experiment [9] was “inactive” in each case. Further, the Potency result in [13], in [14] and in experiment [10] was “inactive” throughout.
With `O=C([C@@H]1CCCN(c2ccc3[nH]c(C4(n5cc(Cl)cn5)CC4)nc3n2)C1)N1CCCC1`, the max response in [1] was -7.93%; in experiment [2], -11.1%; in [3], -6.68%. Moreover, the Potency result in [12], in experiment [5], in experiment [6], in [7], in experiment [8] and in experiment [9] was “inactive” each time. Besides, the Potency entry in [13], in experiment [14] and in [10] was “inactive” in each case.
For the molecule `CC(=O)OC1C(O)CC2(C)C(CCC3(C)C2CC=C2C4C5(CCC(CO[C@@H]6O[C@H](CO)[C@@H](O)[C@H](O)[C@H]6O)(OC5=O)C4(C)O)C(O)CC23C)C1(C)C` (some centres undefined), the max response in experiment [1] was -8.16%; in experiment [3], 2.97%. Also, the outcome in experiment [2] was inactive. The Potency result in [12], in experiment [5], in experiment [6], in experiment [7], in experiment [8] and in experiment [9] was “inactive” in each case. Also, the Potency entry in experiment [13], in experiment [14] and in experiment [10] was “inactive” throughout.
Consider `C=CC(C)(C)C12CC3C(=O)N4C(CC5(C(C)(C)C=C)c6ccccc6NC45)C(=O)N3C1Nc1ccccc12` (centres undefined), for which the Potency in [1] was 11200 nM (active). For the same molecule, the max response in experiment [2] is 3.74%; in experiment [3], 1.64%. Besides, the Potency entry in [12], in [5], in experiment [6], in experiment [7], in [8] and in [9] was “inactive” throughout. The Potency result in experiment [14] and in experiment [10] was “inactive” each time.
Turning to `C/C=C(\C)C(=O)O[C@H]1C[C@](C)(O)[C@H]2CC=C(C)[C@H]2[C@@H]2OC(=O)[C@H](C)[C@H]21`, the max response in [1] was 2.74%; in experiment [2] it was -0.753%; in experiment [3], 0.0048%. In addition, the Potency result in experiment [12], in experiment [5], in experiment [6], in experiment [7], in experiment [8] and in [9] was “inactive” each time. In addition, the Potency entry in experiment [13], in experiment [14] and in [10] was “inactive” throughout.
In the case of `C=C1CC[C@@H](O)[C@]2(C)C[C@H]3OC(=O)C(=C)[C@H]3CC12` (some centres undefined), the call in [1] and in experiment [4] was inactive. In addition, the max response in [2] is 1.13%. For the same molecule, the Potency result in experiment [12], in experiment [6], in experiment [7], in experiment [8], in [13] and in [14] was “inactive” throughout. Besides, the Potency entry in experiment [10] is “inactive”.
Turning to `COc1cc(C#N)ccc1S(=O)(=O)Nc1ccc2c(c1)cc(C)c(=O)n2C`, the max response in experiment [1] is -9.16%; in experiment [2] it was -22.2%; in experiment [3], -0.625%. The Potency entry in experiment [12], in [6], in experiment [7], in [8], in [9] and in experiment [13] was “inactive” each time. Also, the Potency result in experiment [14] and in [10] was “inactive” in each case.
Turning to `CN1CCN(S(=O)(=O)c2ccc(-c3cnc(N)c(C(=O)Nc4cccnc4)n3)cc2)CC1`, the max response is -21.1% in [1] and 3.5% in experiment [2]. Further, the Potency in [3] was 632 nM (active). Also, the Potency entry in experiment [12], in experiment [6], in [7], in experiment [8], in [9] and in experiment [14] was “inactive” each time.
For `COc1nc2ccc(Br)cc2cc1[C@@H](c1ccccc1)[C@@](O)(CCN(C)C)c1cccc2ccccc12`, the max response is -2.21% in [1] and -1.57% in [2]. Moreover, the Potency in [3] was 18400 nM (active). The Potency entry in experiment [12], in experiment [5], in experiment [6], in experiment [7], in experiment [8] and in experiment [13] was “inactive” each time. Also, the Potency result in [14] and in [10] was “inactive” in each case.
In the case of `O=c1[nH]c([C@@H]2CCCN2)nc2c1oc1ccc(Cl)cc12`, in [1], the Potency is 1460 nM (active). The max response in experiment [2] is -19.5%; in experiment [3], -23.2%. The Potency entry in experiment [5], in experiment [6], in experiment [7], in experiment [9], in experiment [13] and in [14] was “inactive” throughout. In addition, in [10], the Potency result is “inactive”.
Take `C[C@@H]1O[C@@H](O[C@H]2[C@@H]3C=CO[C@@H](O[C@@H]4O[C@H](CO)[C@@H](O)[C@H](O)[C@H]4O)[C@@H]3[C@@]3(CO)O[C@@H]23)[C@H](O)[C@H](OC(=O)/C=C/c2ccccc2)[C@H]1O`: the molecule was classed as inactive in experiment [1] and in experiment [2]. The outcome in experiment [4] was “inactive [at 17.4 µM]”. In addition, the Potency result in experiment [12], in [5], in experiment [6], in experiment [7], in experiment [8] and in [9] was “inactive” throughout. The Potency entry in experiment [13] and in experiment [14] was “inactive” each time.
